Test results published in PubChem BioAssay (NCI).
About 83,000 compounds went through this panel and 20% of them were active in at least one assay; those are over-represented in the sample as a whole.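 For each line, cells grew in 96-well plates with the test compound present at a single concentration for 48 hours.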 A number with no mark means an inactive call. Active and inactive are the calls of the source. Rule for the calls: active = growth percent below 10; inactive = the rest.

How the values were obtained:
Test in all cases: NCI-60 one-dose screen, 48 h (100 = growth as untreated, 0 = no growth, -100 = all killed)
Conditions in all cases: 10 µM unless noted
HCT-15 colon = test system: HCT-15 colon
SNB-75 CNS = test system: SNB-75 CNS
SNB-19 CNS = test system: SNB-19 CNS
U251 CNS = test system: U251 CNS
SK-MEL-5 melanoma = test system: SK-MEL-5 melanoma
UACC-62 melanoma = test system: UACC-62 melanoma
LOX IMVI melanoma = test system: LOX IMVI melanoma
SK-MEL-28 melanoma = test system: SK-MEL-28 melanoma
SK-MEL-2 melanoma = test system: SK-MEL-2 melanoma
EKVX NSCLC = test system: EKVX NSCLC
SN12C renal = test system: SN12C renal
UO-31 renal = test system: UO-31 renal
TK-10 renal = test system: TK-10 renal
ACHN renal = test system: ACHN renal
CAKI-1 renal = test system: CAKI-1 renal
CCRF-CEM leukemia = test system: CCRF-CEM leukemia
MOLT-4 leukemia = test system: MOLT-4 leukemia
A498 renal = test system: A498 renal
PC-3 prostate = test system: PC-3 prostate
HT29 colon = test system: HT29 colon

CC(O)CN(CC(C)O)c1ccc2c(c1)Cc1cc([N+](=O)[O-])ccc1-2 (stereo not given)
growth (HCT-15 colon): 83.5% | growth (SNB-75 CNS): 87.5% | growth (SNB-19 CNS): 98.9% | growth (U251 CNS): 102% | growth (SK-MEL-5 melanoma): 103% | growth (UACC-62 melanoma): 95.7% | growth (LOX IMVI melanoma): 96.2% | growth (SK-MEL-28 melanoma): 109% | growth (SK-MEL-2 melanoma): 95.9% | growth (EKVX NSCLC): 74.8% | growth (SN12C renal): 99.6% | growth (UO-31 renal): 63.2% | growth (TK-10 renal): 97.3% | growth (ACHN renal): 93% | growth (CAKI-1 renal): 84.6% | growth (CCRF-CEM leukemia): 106% | growth (MOLT-4 leukemia): 69.8%

Cn1ncc2c(=O)nc3c(-c4ccccc4)n[nH]n3c21
growth (HCT-15 colon): 104% | growth (SNB-75 CNS): 96.3% | growth (SNB-19 CNS): 99.1% | growth (U251 CNS): 110% | growth (SK-MEL-5 melanoma): 110% | growth (UACC-62 melanoma): 96.7% | growth (LOX IMVI melanoma): 115% | growth (SK-MEL-28 melanoma): 138% | growth (SK-MEL-2 melanoma): 112% | growth (SN12C renal): 99.5% | growth (UO-31 renal): 97.1% | growth (TK-10 renal): 99.5% | growth (ACHN renal): 116% | growth (CAKI-1 renal): 74.4% | growth (A498 renal): 112% | growth (MOLT-4 leukemia): 99.6%

CC(C)(C)c1cc(C(C)(C)C)cc(S(=O)(=O)Nc2cc3ccccc3cc2C(=O)NCCN)c1
growth (HCT-15 colon): 38.8% | growth (SNB-75 CNS): 63.4% | growth (SNB-19 CNS): 68.9% | growth (U251 CNS): -21.8% (active) | growth (SK-MEL-5 melanoma): 81.1% | growth (UACC-62 melanoma): 55% | growth (LOX IMVI melanoma): -77.8% (active) | growth (SK-MEL-28 melanoma): -44.9% (active) | growth (SK-MEL-2 melanoma): 62.3% | growth (EKVX NSCLC): 89.5% | growth (SN12C renal): 46.6% | growth (UO-31 renal): 53.2% | growth (TK-10 renal): 78.8% | growth (ACHN renal): 70.9% | growth (CAKI-1 renal): 64% | growth (A498 renal): -2.57% (active) | growth (CCRF-CEM leukemia): 57.7% | growth (MOLT-4 leukemia): 77%

C#CC(F)(F)[C@]1(O)CC[C@H]2[C@@H]3CCC4=CC(=O)CCC4=C3[C@@H](c3ccc(C4CC4)cc3)C[C@@]21C
growth (HCT-15 colon): 59.3% | growth (SNB-75 CNS): -15.9% (active) | growth (SNB-19 CNS): 46.1% | growth (U251 CNS): -32.2% (active) | growth (PC-3 prostate): -53.8% (active) | growth (UACC-62 melanoma): 26.7% | growth (LOX IMVI melanoma): -84.6% (active) | growth (SK-MEL-28 melanoma): 90.2% | growth (SK-MEL-2 melanoma): 59.5% | growth (EKVX NSCLC): -67.4% (active) | growth (SN12C renal): 60.3% | growth (UO-31 renal): -84.8% (active) | growth (TK-10 renal): 99.8% | growth (ACHN renal): 40.4% | growth (CAKI-1 renal): -73.3% (active) | growth (A498 renal): -5.83% (active) | growth (CCRF-CEM leukemia): -63% (active) | growth (MOLT-4 leukemia): -6.54% (active)

CCOc1ccc(-n2nc(C(=O)Nc3ccccc3)nc2-c2cc(OC)c(OC)c(OC)c2)cc1
growth (HCT-15 colon): 35.4% | growth (SNB-75 CNS): 35.1% | growth (SNB-19 CNS): 55.8% | growth (U251 CNS): 36.1% | growth (PC-3 prostate): 44.9% | growth (LOX IMVI melanoma): 55.8% | growth (SK-MEL-2 melanoma): 37.7% | growth (EKVX NSCLC): 53.2% | growth (UO-31 renal): 37.7% | growth (TK-10 renal): 72.4% | growth (ACHN renal): 62.8% | growth (CAKI-1 renal): 51.6% | growth (A498 renal): 10.3% | growth (CCRF-CEM leukemia): 50.8% | growth (MOLT-4 leukemia): 42.9%

COC[C@H](C)n1c(C2CCOCC2)nc2cnc3cc(-c4c(C)noc4C)c(OC)cc3c21
growth (HCT-15 colon): 34.6% | growth (SNB-75 CNS): 31.2% | growth (SNB-19 CNS): 64.8% | growth (U251 CNS): 54.1% | growth (PC-3 prostate): 44.8% | growth (UACC-62 melanoma): 31.7% | growth (LOX IMVI melanoma): 27% | growth (SK-MEL-28 melanoma): 59% | growth (SK-MEL-2 melanoma): 76.6% | growth (EKVX NSCLC): 59.7% | growth (SN12C renal): 76.1% | growth (UO-31 renal): 19.5% | growth (TK-10 renal): 29.4% | growth (ACHN renal): 43.7% | growth (CAKI-1 renal): 16.2% | growth (A498 renal): 5.12% (active) | growth (CCRF-CEM leukemia): 61.4% | growth (MOLT-4 leukemia): 42.2%

CN(C)[C@@H]1C(=O)C(C(=O)NCc2nc3[nH]cnc(=S)c3[nH]2)=C(O)[C@@]2(O)C(=O)C3=C(O)c4c(O)cccc4[C@@](C)(O)[C@H]3C[C@@H]12
growth (HCT-15 colon): 76.7% | growth (SNB-75 CNS): 61.8% | growth (SNB-19 CNS): 84.1% | growth (U251 CNS): 96% | growth (SK-MEL-5 melanoma): 75.5% | growth (UACC-62 melanoma): 25.5% | growth (LOX IMVI melanoma): 12.4% | growth (SK-MEL-28 melanoma): 118% | growth (SK-MEL-2 melanoma): 13.1% | growth (EKVX NSCLC): 88.8% | growth (SN12C renal): 87.8% | growth (UO-31 renal): 47.4% | growth (TK-10 renal): 22.7% | growth (ACHN renal): 74% | growth (A498 renal): 101% | growth (CCRF-CEM leukemia): 14.1% | growth (MOLT-4 leukemia): 12.9%

CC[C@@H]1O[C@H](O[C@@H](c2cnc[nH]2)[C@H](NC(=O)c2nc([C@H](CC(N)=O)NC[C@@H](N)C(N)=O)nc(N)c2C)C(=O)N[C@H](C)[C@H](O)[C@H](C)C(=O)N[C@@H](C(=O)NCCc2nc(-c3nc(C(=O)NCCCCN=C(N)N)cs3)cs2)[C@@H](C)O)[C@H](O[C@@H]2O[C@H](CO)[C@H](O)[C@H](OC(N)=O)[C@@H]2O)[C@H](C)[C@@H]1C
growth (HCT-15 colon): 45.1% | growth (HT29 colon): 53.9% | growth (SNB-19 CNS): 45.9% | growth (U251 CNS): 35.3% | growth (PC-3 prostate): 71.2% | growth (UACC-62 melanoma): 37.5% | growth (SK-MEL-28 melanoma): 87.6% | growth (SK-MEL-2 melanoma): 101% | growth (EKVX NSCLC): 91.8% | growth (SN12C renal): 21.9% | growth (UO-31 renal): 23.2% | growth (TK-10 renal): 71.9% | growth (A498 renal): 78.2% | growth (CCRF-CEM leukemia): 80.5% | growth (MOLT-4 leukemia): 46.8%

C=C1C(=O)O[C@H]2[C@H]1CC/C(COC(=O)NCc1ccc(OC)c(OC)c1)=C\CC[C@@]1(C)O[C@@H]21
growth (HCT-15 colon): 50.7% | growth (SNB-75 CNS): 58.7% | growth (SNB-19 CNS): 87.2% | growth (U251 CNS): 86.5% | growth (PC-3 prostate): 78.4% | growth (LOX IMVI melanoma): 69.4% | growth (SK-MEL-2 melanoma): 85.1% | growth (EKVX NSCLC): 65.9% | growth (UO-31 renal): 56.7% | growth (TK-10 renal): 50.9% | growth (ACHN renal): 6.25% (active) | growth (CAKI-1 renal): 32.9% | growth (A498 renal): 86.9% | growth (CCRF-CEM leukemia): -7.86% (active) | growth (MOLT-4 leukemia): 39.4%

N#Cc1c(-c2ccc(Cl)cc2)nc(N/N=C/c2cccc(Br)c2)nc1N1CCOCC1
growth (HCT-15 colon): 8.41% (active) | growth (HT29 colon): 29% | growth (SNB-75 CNS): 76.8% | growth (SNB-19 CNS): 107% | growth (PC-3 prostate): 61.2% | growth (SK-MEL-5 melanoma): 85.6% | growth (UACC-62 melanoma): 92.6% | growth (SK-MEL-28 melanoma): 99.5% | growth (SK-MEL-2 melanoma): 94.5% | growth (EKVX NSCLC): 68.7% | growth (SN12C renal): 91.4% | growth (UO-31 renal): 51.2% | growth (TK-10 renal): 102% | growth (ACHN renal): 71.5% | growth (CAKI-1 renal): 73% | growth (CCRF-CEM leukemia): 50.3% | growth (MOLT-4 leukemia): 36.1%

C=CCSSc1ncnc2c1ncn2C1OC(CO)C(O)C1O (stereo not given)
growth (HCT-15 colon): 47.9% | growth (SNB-75 CNS): 39.7% | growth (SNB-19 CNS): 88.1% | growth (U251 CNS): 80% | growth (SK-MEL-5 melanoma): 61.1% | growth (UACC-62 melanoma): 18.4% | growth (LOX IMVI melanoma): 8.74% (active) | growth (SK-MEL-28 melanoma): 109% | growth (EKVX NSCLC): 91.9% | growth (SN12C renal): 76.2% | growth (UO-31 renal): 36.5% | growth (TK-10 renal): 26% | growth (ACHN renal): 25.3% | growth (CAKI-1 renal): -2.6% (active) | growth (A498 renal): 43.3% | growth (MOLT-4 leukemia): 13.2%

Cn1c(O)c(N=NC(=O)c2cc(-c3ccccc3)on2)c2ccccc21
growth (HCT-15 colon): 101% | growth (SNB-75 CNS): 58.5% | growth (SNB-19 CNS): 98.2% | growth (PC-3 prostate): 103% | growth (SK-MEL-5 melanoma): 99.3% | growth (UACC-62 melanoma): 98.9% | growth (LOX IMVI melanoma): 92.2% | growth (SK-MEL-28 melanoma): 107% | growth (SK-MEL-2 melanoma): 95.3% | growth (EKVX NSCLC): 88.5% | growth (SN12C renal): 100% | growth (UO-31 renal): 88% | growth (TK-10 renal): 125% | growth (ACHN renal): 100% | growth (CAKI-1 renal): 90.4% | growth (A498 renal): 85.8% | growth (CCRF-CEM leukemia): 108% | growth (MOLT-4 leukemia): 105%
